70 compounds from PubChem BioAssay can be followed below.

The target in experiment [1] is Nuclear receptor coactivator 1 (Homo sapiens) (UniProt Q15788). As to the kind of experiment: NCOA1 GAL4-fusion reporter inhibition – cell-based, luminescence, quadruplicate, confirmation (AID 588820;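 active = mean inhibition above 46.68%, the untreated control wells mean plus 3 SD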;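 also: 0% = DMSO wells and 100% = gossypol 36 µM treated wells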). The following applies: HEK293 GAL4-SRC1 luciferase reporter, at 3.6 µM, stronger effect = higher value. In general terms: A reporter such as luciferase makes a cellular process visible.

Experiment [2] can be described thus: repression of VP16-driven luciferase reporter – cell-based, luminescence, high throughput, counter-screen for SRC1 inhibitor project (AID 588824). The following applies: cell-based VP16 transactivation luciferase luminescence; at 3.6 µM; stronger effect = higher value.

The source made the active and inactive calls. Rule as the data show it, unless noted: active = inhibition above about 25%; inactive = the rest.

Nuclear receptor coactivator 1 (Homo sapiens), sequence (Q15788 whole entry, looked up, the tested form may be a part): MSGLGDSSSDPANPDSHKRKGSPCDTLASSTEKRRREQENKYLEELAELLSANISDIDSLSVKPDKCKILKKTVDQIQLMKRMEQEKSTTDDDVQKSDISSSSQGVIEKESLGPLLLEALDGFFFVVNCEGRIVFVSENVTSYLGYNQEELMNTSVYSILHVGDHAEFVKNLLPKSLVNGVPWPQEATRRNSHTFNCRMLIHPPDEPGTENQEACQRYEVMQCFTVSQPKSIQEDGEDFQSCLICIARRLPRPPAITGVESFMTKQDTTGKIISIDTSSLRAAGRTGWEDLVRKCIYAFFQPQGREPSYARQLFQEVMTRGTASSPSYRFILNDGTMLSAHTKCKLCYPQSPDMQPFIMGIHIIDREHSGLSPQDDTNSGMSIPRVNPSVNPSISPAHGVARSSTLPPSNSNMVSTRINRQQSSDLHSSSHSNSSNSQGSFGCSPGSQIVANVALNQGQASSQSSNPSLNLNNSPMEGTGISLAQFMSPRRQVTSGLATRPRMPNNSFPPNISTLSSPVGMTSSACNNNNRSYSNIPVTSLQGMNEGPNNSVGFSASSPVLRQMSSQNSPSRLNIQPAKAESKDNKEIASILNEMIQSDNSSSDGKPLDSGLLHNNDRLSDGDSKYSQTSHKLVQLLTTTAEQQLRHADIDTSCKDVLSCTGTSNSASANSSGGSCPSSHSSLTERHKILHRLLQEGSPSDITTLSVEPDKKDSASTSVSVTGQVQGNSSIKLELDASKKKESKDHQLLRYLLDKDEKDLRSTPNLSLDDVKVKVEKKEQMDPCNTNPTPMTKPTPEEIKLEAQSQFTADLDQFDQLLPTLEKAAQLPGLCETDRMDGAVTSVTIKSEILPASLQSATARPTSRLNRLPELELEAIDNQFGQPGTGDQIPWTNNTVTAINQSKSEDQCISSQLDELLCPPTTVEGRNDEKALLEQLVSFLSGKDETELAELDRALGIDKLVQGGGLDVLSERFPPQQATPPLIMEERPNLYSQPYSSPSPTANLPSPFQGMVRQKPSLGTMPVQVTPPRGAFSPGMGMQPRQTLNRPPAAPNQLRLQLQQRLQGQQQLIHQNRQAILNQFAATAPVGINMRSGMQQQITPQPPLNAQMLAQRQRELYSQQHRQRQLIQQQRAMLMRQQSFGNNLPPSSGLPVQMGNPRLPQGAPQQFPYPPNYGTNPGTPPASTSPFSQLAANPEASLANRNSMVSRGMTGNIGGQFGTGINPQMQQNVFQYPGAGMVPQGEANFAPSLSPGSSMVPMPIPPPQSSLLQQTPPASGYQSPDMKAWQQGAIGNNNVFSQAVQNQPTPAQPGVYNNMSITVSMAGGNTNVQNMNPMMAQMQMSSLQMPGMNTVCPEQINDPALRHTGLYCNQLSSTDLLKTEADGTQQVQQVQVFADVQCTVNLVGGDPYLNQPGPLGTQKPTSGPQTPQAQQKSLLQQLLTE

A word on the inhibition: it is the drop in the measured response relative to a control, in per cent. For the compound `O=C1CC(N2CCN(Cc3ccccc3)CC2)C(=O)N1` (stereo not given), the inhibition in experiment [1] is -10.4% (inactive); in experiment [2], -10.1% (inactive).
In the case of `Cc1ccc(C(=O)NC2CCCc3c2cnn3-c2ccc(F)cc2F)cn1` (stereo not given), the inhibition in experiment [1] was -17.5% (inactive); in experiment [2], 27.2% (active).
Regarding `O=[N+]([O-])c1ccc(CSc2ccc(S(=O)(=O)N3CCOCC3)cn2)cc1`, the inhibition is -7.09% (inactive) in experiment [1] and 0.46% (inactive) in experiment [2].
The corresponding values for `O=C(Nc1cccc(F)c1)/C(=C\c1ccco1)NC(=O)c1ccco1` are -13.4% (inactive) and -7.03% (inactive).
The corresponding values for `CCCC(=O)N1CCCC(c2cc(C(=O)Nc3ccccc3)no2)C1` (stereo not given) are -49.1% (inactive) and -30.6% (inactive).
The corresponding values for `O=S(=O)(Nc1ccc2c(c1)OCCO2)c1cccs1` are 1.12% (inactive) and -9.45% (inactive).
As for `O=C1/C(=N\S(=O)(=O)c2cccs2)C([n+]2ccccc2)=C([O-])c2ccccc21`, the inhibition in experiment [1] was -4.31% (inactive); in experiment [2], 6.99% (inactive).
Regarding `Cc1ccc2oc(C(=O)NC3CCS(=O)(=O)C3)cc(=O)c2c1` (stereo not given), the inhibition was -6.08% (inactive) in experiment [1] and -12.1% (inactive) in experiment [2].
The corresponding values for `COc1ccccc1CNC(=O)C(=O)NCCC1CCCCN1S(=O)(=O)c1ccc(C)cc1` (stereo not given) are 26.4% (inactive) and 7.29% (inactive).
For `COc1ccc(CCN2C(=O)C3C4C=CC(C3C2=O)C2C(=O)N(CCc3ccc(OC)c(OC)c3)C(=O)C42)cc1OC` (stereo not given) the same measures were -5.96% (inactive) and 11.5% (inactive).
For `COc1cc(C(=O)O)cc(NC(=O)c2ccco2)c1OC` the same measures were -9.74% (inactive) and 2.33% (inactive).
Turning to `CCOC(=O)N1CCN(C(=O)c2cc(-c3ccncc3)nc3ccccc23)CC1`, the inhibition in experiment [1] is -21.2% (inactive); in experiment [2], 3.82% (inactive).
Turning to `Cc1cccc(C(=O)OCC(=O)NNC(=O)c2cccs2)c1O`, the inhibition in experiment [1] is -18.5% (inactive); in experiment [2], -2.62% (inactive).
The corresponding values for `O=C(O)CN1C(=O)/C(=C\c2ccccc2OCc2ccc(Cl)cc2Cl)SC1=S` are 32% (inactive) and -7.27% (inactive).
The corresponding values for `Cc1cccc(NC(=O)c2cc(S(=O)(=O)N(C)c3ccc(F)cc3)ccc2Cl)n1` are -17.6% (inactive) and -4.3% (inactive).
The corresponding values for `CCN(CC)S(=O)(=O)c1ccc(N2CCOCC2)c(NC(=O)c2cc(-c3ccccn3)nc3ccccc23)c1` are -32% (inactive) and -1.24% (inactive).
Take `O=C(N/N=C/c1cc(Cl)ccc1O)c1ccccc1Br`: the inhibition was 12.6% (inactive) in experiment [1] and 7.53% (inactive) in experiment [2].
For `CC(C)Cn1c(N)c(C(=O)COC(=O)CC23CC4CC(CC(C4)C2)C3)c(=O)n(C)c1=O` the same measures were 6.72% (inactive) and 34.8% (active).
Regarding `Cc1ccc(CNc2ncnc3ccc(-c4ccc(CO)o4)cc23)o1`, the figures for the inhibition in experiment [1] and in experiment [2] were 11.8% (inactive) and 14.7% (inactive), respectively.
For `CC(=O)Nc1cccc(C(=O)Nc2ccc(S(=O)(=O)NC3=NCCCCC3)cc2)c1` the same measures were -23% (inactive) and -8.18% (inactive).
For `Cc1ccccc1C(=O)Nc1cc(NC(=O)c2ccccc2C)cc(C(=O)O)c1` the same measures were -14.1% (inactive) and -11.4% (inactive).
Consider `COc1ccc(-n2c(SC(C)C(=O)Nc3ncc(Cl)cc3Cl)nc3ccccc32)cc1` (stereo not given), for which the inhibition in experiment [1] was 35.4% (inactive); in experiment [2] it was 79.4% (active).
For `Oc1c(C(Nc2nc3ccccc3s2)c2ccco2)ccc2cccnc12` (stereo not given) the same measures were 28.4% (inactive) and 29.8% (active).
`Cc1ccc(NC(=O)c2cnc(N3CCN(c4ccccn4)CC3)c3ccccc23)c(Br)c1`: the inhibition in experiment [1] was -15.2% (inactive); in experiment [2] it was 17.7% (inactive).
The corresponding values for `C=C(C)Cn1c(SCC(=O)O)nc2c1c(=O)[nH]c(=O)n2C` are 5.38% (inactive) and 10.2% (inactive).
The corresponding values for `Cc1ccc(O)c(Nc2ncnc3ccc([N+](=O)[O-])cc23)c1` are 17.6% (inactive) and 23.6% (inactive).
In the case of `Cn1c(=O)[nH]c(=O)c2c1nc(N1CCCCC1)n2CC(O)COc1ccc([N+](=O)[O-])cc1` (stereo not given), the inhibition in experiment [1] was -27.8% (inactive); in experiment [2], -19% (inactive).
The corresponding values for `Cc1cc(NCc2cccnc2)no1` are -7.64% (inactive) and 9.01% (inactive).
For the compound `CCC(C)OC(=O)C[N+](C)(C)CCOC1CC2CCC1(C)C2(C)C` (stereo not given), the results for the inhibition in experiment [1] and in experiment [2] were 5.52% (inactive) and 2.28% (inactive), respectively.
For `COc1cccc(/C=N/NC(=O)CNC(=O)C2COc3ccccc3O2)c1O` (stereo not given) the same measures were 21.7% (inactive) and 8.91% (inactive).
For `COc1cccc(NC(=O)CN(C)CC(=O)Nc2ccc(C)c([N+](=O)[O-])c2)c1` the same measures were 28% (inactive) and 27.2% (active).
For `O=C(CCC(=O)Nc1ccc(Br)cc1)N/N=C/c1ccccc1O` the same measures were 29.2% (inactive) and 22.2% (inactive).
In the case of `O=C(Nc1ccncc1)c1cccc(S(=O)(=O)N2CCc3ccccc32)c1`, the inhibition in experiment [1] was -21.8% (inactive); in experiment [2], 27.9% (active).
On to `COc1ccc(NC(=O)NNC(=O)COc2ccc3ccccc3c2)cc1OC`, for which the results for the inhibition in experiment [1] and in experiment [2] were 14% (inactive) and 8.08% (inactive), respectively.
For `Cc1cc(C)c(Nc2cc(S(=O)(=O)O)c(N)c3c2C(=O)c2ccccc2C3=O)c(C)c1` the same measures were 9.3% (inactive) and 8.52% (inactive).
For `COc1cc(-c2cc3nc(NCc4cccs4)ccn3n2)cc(OC)c1OC` the same measures were -21.6% (inactive) and 6.25% (inactive).
The corresponding values for `COC(=O)c1cc(=O)n(Cc2ccco2)c(=Nc2ccc(F)c(Cl)c2)s1` are -12.1% (inactive) and 18.7% (inactive).
For the compound `CC(Oc1ccccc1)C(=O)N1CCC2(CC1)CC(=O)c1ccccc1O2` (stereo not given), the values for the inhibition in experiment [1] and in experiment [2] were 5.89% (inactive) and 3.37% (inactive), respectively.
For `NS(=O)(=O)c1ccc(NC(=O)c2cccc3cc4ccccc4nc23)cc1` the same measures were -13.3% (inactive) and 9.91% (inactive).
The corresponding values for `O=c1[nH]cnc2sc3c(c12)CCCC3` are 10.8% (inactive) and 11.2% (inactive).
The corresponding values for `CC(CNC(=O)c1cc(COc2ccc3ncccc3c2)on1)c1ccccc1` (stereo not given) are -0.59% (inactive) and 3.38% (inactive).
As for `CCOc1ccccc1N1CCN(CC(=O)NC(C)c2ccccc2)CC1` (stereo not given), the inhibition is -9.98% (inactive) in experiment [1] and 0.65% (inactive) in experiment [2].
For `COC(C(=O)Nc1ccc(S(=O)(=O)Nc2ccc(C)c(C)c2)cc1)c1ccccc1` (stereo not given) the same measures were -8.72% (inactive) and -12.5% (inactive).
Turning to `COc1ccc(C(=O)Nc2ccc(Cl)c(S(=O)(=O)N3CCOCC3)c2)cc1`, the inhibition in experiment [1] was -18.1% (inactive); in experiment [2], 1.15% (inactive).
The corresponding values for `CN=C(C)/C(C(=O)OC)=C(/O)c1c(F)cccc1F` are -28.3% (inactive) and 3.9% (inactive).
The corresponding values for `CC(C)(CNC(=O)c1ccc(-c2cccc(C(F)(F)F)c2)o1)N1CCOCC1` are -2.1% (inactive) and -0.96% (inactive).
For `CCCc1cc(C(=O)N(C)CC(=O)Nc2ccc(OCC)c(OCC)c2)sc1C` the same measures were 20.5% (inactive) and 17.3% (inactive).
As to `CC1=C(C(=O)OCc2ccccc2)C(c2ccsc2)C(C#N)=C(N)O1` (stereo not given), the inhibition in experiment [1] was -1.74% (inactive); in experiment [2] it was 3.63% (inactive).
The corresponding values for `O=C(O)c1ccccc1-c1c2cc(I)c(=O)c(I)c-2oc2c(I)c(O)c(I)cc12` are 18.7% (inactive) and 15.7% (inactive).
The corresponding values for `CCN(C(=O)C(C)OC(=O)CCCNC(=O)c1ccc(Cl)cc1)c1ccccc1` (stereo not given) are -2.16% (inactive) and -2.69% (inactive).
For `O=C(NCc1ccccc1)C(c1ccccc1)N(Cc1cccs1)C(=O)c1cnccn1` (stereo not given) the same measures were -71.6% (inactive) and -20.6% (inactive).
For the compound `O=C(Nc1cc(Cl)ccc1N1CCOCC1)c1ccco1`, the inhibition in experiment [1] is 1.28% (inactive); in experiment [2], -5.91% (inactive).
The corresponding values for `Cc1ccc(C)c(S(=O)(=O)N2CCN(C(=O)C3CCN(C(=O)c4ccc(F)cc4)CC3)CC2)c1` are -10.9% (inactive) and 1.93% (inactive).
The corresponding values for `Cc1ccc(S(=O)(=O)CC(CN2CCCCC2)N2CCCCC2)cc1` (stereo not given) are 4.8% (inactive) and -1.35% (inactive).
The corresponding values for `Cc1ccc(NC(=O)c2cc(=O)c3ccccc3o2)cc1S(=O)(=O)N1CCCCC1` are -9.96% (inactive) and 7.05% (inactive).
For `COc1ccc(NC(=O)CN(C)C(=O)c2ccc(N3CCCCC3)c([N+](=O)[O-])c2)cc1`, the inhibition in experiment [1] and in experiment [2] was -5.37% (inactive) in each case.
In the case of `O=C(Nc1ccncc1)c1ccccc1[N+](=O)[O-]`, the inhibition in experiment [1] is 33.6% (inactive); in experiment [2] it was 19% (inactive).
Turning to `CCC(C)c1ccc(C(C)NC(=S)NCc2ccc(F)cc2)cc1` (stereo not given), the inhibition was -3.08% (inactive) in experiment [1] and -3.56% (inactive) in experiment [2].
For the compound `S=C1SCN(Cc2ccccn2)CN1Cc1ccco1`, the inhibition was -2.15% (inactive) in experiment [1] and -1.66% (inactive) in experiment [2].
For `CCCCCC(=O)N1CCN(S(=O)(=O)c2ccc3c(c2)OCCO3)CC1` the same measures were -2.33% (inactive) and -1.65% (inactive).
For `CCOC(=O)C1=C(COC(=O)Cc2ccc(Br)cc2)NC(=O)NC1C` (stereo not given) the same measures were -7.28% (inactive) and -12.6% (inactive).
For `CC(Oc1ccc(F)cc1)C(=O)Nc1cc(S(=O)(=O)N2CCCCC2)ccc1N1CCOCC1` (stereo not given) the same measures were -3.38% (inactive) and 6% (inactive).
As to `O=C(NC(=S)NCC1CCCO1)c1ccccc1[N+](=O)[O-]` (stereo not given), the inhibition in experiment [1] is -12.7% (inactive); in experiment [2], -12% (inactive).
For `CCc1cc(=O)[nH]c(SCC(=O)NCc2ccc3c(c2)OCO3)n1` the same measures were -4.66% (inactive) and 1.83% (inactive).
For `CCOc1ccc(CCN2C(=S)N([C@@H](Cc3ccc(O)cc3)CN3CCC[C@@H]3CN3C(=S)NC[C@@H]3CC(C)C)C[C@@H]2CC(C)C)cc1` the same measures were -13% (inactive) and -0.17% (inactive).
The corresponding values for `O=C(CSc1n[nH]c(-c2cccnc2)n1)Nc1ccc([N+](=O)[O-])cc1` are -26.9% (inactive) and -8.24% (inactive).
For the compound `COc1cccc(OCCn2cc(C(C)=O)c3ccccc32)c1`, the inhibition in experiment [1] was 10.7% (inactive); in experiment [2] it was 30.8% (active).
On to `CCN(CC)CCNC(=O)c1ccc(NC(=O)C2CCN(c3ncnc4sc(C)c(C)c34)CC2)cc1`, for which the inhibition in experiment [1] is 24.3% (inactive); in experiment [2], 17.3% (inactive).
For `O=C(NCCc1ccc(F)cc1)C(=O)NCC1CCCN1S(=O)(=O)c1ccccc1` (stereo not given) the same measures were -36.4% (inactive) and -2.18% (inactive).
For `COc1ccccc1C1NC(=O)NC(C)=C1C(=O)OC1CCCC(C)C1` (stereo not given) the same measures were 6.58% (inactive) and -1.62% (inactive).
